In PubChem BioAssay (Tox21):
Inconclusive results are not listed. Active and inactive are the calls of the source. Unless noted, the call rests on the fitted dose curve; in most records, active means well fitted curve in the direction sought with a large enough effect in the repeat runs; inconclusive means weak or mixed curves; inactive means no such curve, though single readings can be large; an effect the other way counts as inactive or inconclusive.

Columns and labels:
[1] = qHTS assay to identify aromatase inhibitors - cell viability counter screen (AID 743084);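 further: cells stimulated with testosterone during compound exposure; nearly all actives have a fitted effect of over 55% in size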
[2] = target: Aryl hydrocarbon receptor (Homo sapiens) (UniProt P35869); assay: qHTS assay to identify small molecule that activate the aryl hydrocarbon receptor (AhR) signaling pathway (AID 743085);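 further: HG2L7.5c1 human HepG2 liver cells with stably integrated DRE-driven firefly reporter; series mostly up to about 70 µM; nearly all actives have a fitted effect of over 15% in size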
In short: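 HepG2 cells (HG2L7.5c1) stably carrying a firefly luciferase reporter driven by 20 dioxin responsive elements were exposed to compound for 24 h at 37C after a 5 h settling period; luminescence rise (ONE-Glo) indicated activation.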

[3] = qHTS assay to identify small molecule that activate the aryl hydrocarbon receptor (AhR) signaling pathway - cell viability counter screen (AID 743086);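 further: HepG2 liver cells carrying the AhR DRE luciferase reporter; series mostly up to about 70 µM; nearly all actives have a fitted effect of over 45% in size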
In short: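 HepG2-AhR-luc (HG2L7.5c1) cells, 4000/well, were preincubated 5 h at 37C, exposed to compound in qHTS format for 24 hr at 37C, then given CellTiter-Fluor for 30 min; viability was read as fluorescence in the reporter wells.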

[4] = target: Peroxisome proliferator-activated receptor gamma (Homo sapiens) (UniProt P37231); assay: qHTS assay to identify small molecule agonists of the peroxisome proliferator-activated receptor gamma (PPARg) signaling pathway (AID 743094; active means well fitted activation curve with a large enough effect in the signal ratio in the repeat runs, not every such curve was filed as active; the % refers to the signal ratio)
In short: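 Cell-based bla reporter, HEK293H background, PPARg-driven UAS. Pre-incubation 5 h, 37C, 5% CO2. Compound 17 h, 37C. Substrate 1 h RT; fluorescence.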

[5] = target: Peroxisome proliferator-activated receptor gamma (Homo sapiens) (UniProt P37231); assay: qHTS assay to identify small molecule antagonists of the peroxisome proliferator-activated receptor gamma (PPARg) signaling pathway (AID 743191; calls by dose curve; further: series mostly up to about 63 µM; nearly all actives have a fitted effect of over 30% in size)
In short: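 GeneBLAzer PPARg UAS-bla HEK293H cells carrying a UAS-driven beta-lactamase reporter were plated at 3000 cells/well, preincubated 5 h at 37C, then given compound for 17 h at 37C; LiveBLAzer B/G FRET substrate was read after 1 h at room temperature.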

[6] = qHTS assay to identify small molecule antagonists of the peroxisome proliferator-activated receptor gamma (PPARg) signaling pathway - cell viability counter screen (AID 743194); further: nearly all actives have a fitted effect of over 55% in size
In short: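 PPARg-UAS-bla HEK293H cells were plated, rested 5 h at 37 C, then treated with compounds plus rosiglitazone (50 nM final) for 17 h at 37 C; viability was then read by CellTiter-Glo luminescence after 30 min at room temperature.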

[7] = qHTS assay for small molecule agonists of the antioxidant response element (ARE) signaling pathway - cell viability counter screen (AID 743203; calls by dose curve; further: nearly all actives have a fitted effect of over 55% in size)
In short: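 Measured in the same wells as the beta-lactamase ARE reporter, this read-out is CellTiter-Glo luminescence from HepG2 ARE-bla cells given compounds for 16 hrs.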

[8] = qHTS assay for small molecule activators of the heat shock response signaling pathway - cell viability counter screen (AID 743209); further: nearly all actives have a fitted effect of over 50% in size
In short: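 Same-well multiplex: after 2.5 h room-temperature incubation with LiveBLAzer B/G substrate and fluorescence reading, CellTiter-Glo reagent was added to HSE-bla HeLa cells that had received compound for 5 h at 37 C; luminescence read after 30 min.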

[9] = qHTS assay for small molecule activators of the heat shock response signaling pathway (AID 743210; active means well fitted activation curve with a large enough effect in the signal ratio in the repeat runs, with a control signal flat, not every such curve was filed as active; the % refers to the signal ratio; further: series mostly up to about 63 µM)
In short: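 Heat shock element–beta-lactamase HeLa reporter cells; qHTS with compounds for 5 h at 37 C; detection by FRET substrate fluorescence after 2.5 h at RT.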

[10] = qHTS assay to identify small molecule agonists of the peroxisome proliferator-activated receptor delta (PPARd) signaling pathway - cell viability counter screen (AID 743211); further: nearly all actives have a fitted effect of over 55% in size
In short: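 PPARd-bla HEK293H cells (UAS-beta-lactamase reporter) were treated with compounds for 17 h at 37 C. Viability was then read in the same wells by CellTiter-Glo luminescence after 30 min at room temperature.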

[11] = target: Peroxisome proliferator-activated receptor delta (Homo sapiens) (UniProt Q03181); assay: qHTS assay to identify small molecule agonists of the peroxisome proliferator-activated receptor delta (PPARd) signaling pathway (AID 743212; calls by dose curve)
In short: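 Beta-lactamase reporter read by fluorescence (LiveBLAzer B/G FRET, 2 h, room temperature). Test agents, in DMSO, incubated at 37 C with PPARd-bla HEK293H cells.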

[12] = qHTS assay to identify small molecule antagonists of the peroxisome proliferator-activated receptor delta (PPARd) signaling pathway - cell viability counter screen (AID 743213); further: nearly all actives have a fitted effect of over 50% in size
In short: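 CellTiter-Glo was added to PPARd-bla HEK293H wells following 17 h compound treatment in the presence of 300 nM L165041. Luminescence was recorded after 30 min at room temperature.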

[13] = qHTS assay to identify small molecule agonists of the farnesoid-X-receptor (FXR) signaling pathway - cell viability counter screen (AID 743218); further: nearly all actives have a fitted effect of over 45% in size
In short: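 Readout: CellTiter-Glo luminescence, 30 min RT, multiplexed after the FXR-bla FRET reading. HEK 293T FXR-UAS-bla cells received compound 5 h post-plating and were incubated 16 h at 37 C.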

[14] = target: Vitamin D3 receptor (Homo sapiens) (UniProt P11473); assay: qHTS assay to identify small molecule agonists of the vitamin D receptor (VDR) signaling pathway (AID 743222; calls by dose curve)
In short: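 Following 4 h attachment at 37C, VDR-bla cells (2,000 per well) received DMSO-dissolved compounds or controls. After 16 h incubation, LiveBLAzer B/G FRET substrate was added and fluorescence read 2 h later at room temperature.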

[15] = qHTS assay for small molecule agonists of the antioxidant response element (ARE) signaling pathway (AID 743202; active means well fitted activation curve with a large enough effect in the signal ratio in the repeat runs, not every such curve was filed as active; the % refers to the signal ratio)
In short: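 Following a 16 h, 37 C exposure of reporter HepG2 cells (ARE-driven beta-lactamase, 2,000 cells/well) to compounds, FRET substrate was applied for 2 h at room temperature and fluorescence intensity recorded.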

[16] = target: Peroxisome proliferator-activated receptor delta (Homo sapiens) (UniProt Q03181); assay: qHTS assay to identify small molecule antagonists of the peroxisome proliferator-activated receptor delta (PPARd) signaling pathway (AID 743215; active means well fitted inhibition curve with a large enough effect in the signal ratio in the repeat runs, not every such curve was filed as active; the % refers to the signal ratio;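 further: cells stimulated with agonist L165041 at 300 nM final during compound exposure; series mostly up to about 62 µM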)
In short: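 Fluorescence from cleaved LiveBLAzer B/G FRET substrate (2 h, room temperature) reports PPARd-driven beta-lactamase in HEK293H UAS-bla cells. Cells had been treated 17 h at 37 C with compound plus 300 nM final L165041.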

[17] = qHTS assay to identify small molecule antagonists of the farnesoid-X-receptor (FXR) signaling pathway - cell viability counter screen (AID 743221; active means well fitted cell-killing curve with a large enough effect in the repeat runs, not every such curve was filed as active; further: nearly all actives have a fitted effect of over 50% in size)
In short: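 FXR-UAS-bla HEK 293T cells were treated with test compounds plus chenodeoxycholic acid (50 uM final) for 16 h at 37 C. Cell viability in the same wells was then read as CellTiter-Glo luminescence after 30 min at room temperature.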

[18] = target: Vitamin D3 receptor (Homo sapiens) (UniProt P11473); assay: qHTS assay to identify small molecule antagonists of the vitamin D receptor (VDR) signaling pathway (AID 743223; active means well fitted inhibition curve with a large enough effect in the signal ratio in the repeat runs, not every such curve was filed as active; the % refers to the signal ratio)
In short: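 VDR-bla cells were plated, incubated 4 h at 37C, then given compound and 1alpha,25-dihydroxyvitamin D3 (3 nM final). After 16 h at 37C, LiveBLAzer B/G FRET substrate was added for 2 h at room temperature and fluorescence read.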

[19] = target: Bile acid receptor (Homo sapiens) (UniProt Q96RI1); assay: qHTS assay to identify small molecule antagonists of the farnesoid-X-receptor (FXR) signaling pathway (AID 743217; active means well fitted inhibition curve with a large enough effect in the signal ratio in the repeat runs, not every such curve was filed as active; the % refers to the signal ratio)
In short: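 FRET fluorescence after 2 h room-temperature LiveBLAzer loading gives the readout. Prior step: FXR-bla HEK 293T cells, seeded and incubated 5 h, received test compounds plus 50 uM final CDCA for 16 h at 37 °C.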

[20] = target: Bile acid receptor (Homo sapiens) (UniProt Q96RI1); assay: qHTS assay to identify small molecule agonists of the farnesoid-X-receptor (FXR) signaling pathway (AID 743220; active means well fitted activation curve with a large enough effect in the signal ratio in the repeat runs, not every such curve was filed as active; the % refers to the signal ratio)
In short: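 FXR-UAS-bla HEK 293T cells carrying a UAS-driven beta-lactamase reporter were plated for 5 h at 37C/5% CO2, then exposed to DMSO-dissolved Tox21 10K compounds for 16 h at 37C. A LiveBLAzer B/G FRET substrate was loaded for 2 h at room temperature before fluorescence reading.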

Measured: Potency

Sequence of Bile acid receptor (Homo sapiens) (Q96RI1 whole entry, looked up): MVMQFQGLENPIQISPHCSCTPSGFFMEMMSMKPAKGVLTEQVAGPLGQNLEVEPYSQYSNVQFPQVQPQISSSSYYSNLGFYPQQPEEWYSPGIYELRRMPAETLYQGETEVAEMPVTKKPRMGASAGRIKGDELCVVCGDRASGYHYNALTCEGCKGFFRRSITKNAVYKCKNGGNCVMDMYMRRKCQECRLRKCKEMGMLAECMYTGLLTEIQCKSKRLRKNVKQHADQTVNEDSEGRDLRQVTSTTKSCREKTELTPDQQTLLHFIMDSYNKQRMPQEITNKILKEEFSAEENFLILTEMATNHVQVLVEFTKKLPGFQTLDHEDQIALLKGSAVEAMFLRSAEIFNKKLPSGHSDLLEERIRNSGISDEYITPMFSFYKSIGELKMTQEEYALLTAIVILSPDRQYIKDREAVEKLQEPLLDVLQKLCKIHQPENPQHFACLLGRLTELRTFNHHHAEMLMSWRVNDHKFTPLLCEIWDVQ
Sequence of Peroxisome proliferator-activated receptor gamma (Homo sapiens) (P37231 whole entry, looked up): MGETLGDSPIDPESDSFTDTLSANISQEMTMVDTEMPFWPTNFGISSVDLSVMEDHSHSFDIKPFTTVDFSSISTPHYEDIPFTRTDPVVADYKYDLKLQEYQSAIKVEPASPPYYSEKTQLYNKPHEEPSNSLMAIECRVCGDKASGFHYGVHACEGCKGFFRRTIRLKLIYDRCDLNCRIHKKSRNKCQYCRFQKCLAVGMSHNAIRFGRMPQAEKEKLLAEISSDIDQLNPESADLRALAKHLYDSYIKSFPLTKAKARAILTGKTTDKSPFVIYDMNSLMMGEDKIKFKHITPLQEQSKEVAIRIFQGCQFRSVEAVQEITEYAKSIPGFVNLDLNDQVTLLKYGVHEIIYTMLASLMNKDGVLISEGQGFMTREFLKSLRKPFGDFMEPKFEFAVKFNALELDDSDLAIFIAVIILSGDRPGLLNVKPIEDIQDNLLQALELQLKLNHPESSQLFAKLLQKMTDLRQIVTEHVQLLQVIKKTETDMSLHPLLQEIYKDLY
Sequence of Aryl hydrocarbon receptor (Homo sapiens) (P35869 whole entry, looked up): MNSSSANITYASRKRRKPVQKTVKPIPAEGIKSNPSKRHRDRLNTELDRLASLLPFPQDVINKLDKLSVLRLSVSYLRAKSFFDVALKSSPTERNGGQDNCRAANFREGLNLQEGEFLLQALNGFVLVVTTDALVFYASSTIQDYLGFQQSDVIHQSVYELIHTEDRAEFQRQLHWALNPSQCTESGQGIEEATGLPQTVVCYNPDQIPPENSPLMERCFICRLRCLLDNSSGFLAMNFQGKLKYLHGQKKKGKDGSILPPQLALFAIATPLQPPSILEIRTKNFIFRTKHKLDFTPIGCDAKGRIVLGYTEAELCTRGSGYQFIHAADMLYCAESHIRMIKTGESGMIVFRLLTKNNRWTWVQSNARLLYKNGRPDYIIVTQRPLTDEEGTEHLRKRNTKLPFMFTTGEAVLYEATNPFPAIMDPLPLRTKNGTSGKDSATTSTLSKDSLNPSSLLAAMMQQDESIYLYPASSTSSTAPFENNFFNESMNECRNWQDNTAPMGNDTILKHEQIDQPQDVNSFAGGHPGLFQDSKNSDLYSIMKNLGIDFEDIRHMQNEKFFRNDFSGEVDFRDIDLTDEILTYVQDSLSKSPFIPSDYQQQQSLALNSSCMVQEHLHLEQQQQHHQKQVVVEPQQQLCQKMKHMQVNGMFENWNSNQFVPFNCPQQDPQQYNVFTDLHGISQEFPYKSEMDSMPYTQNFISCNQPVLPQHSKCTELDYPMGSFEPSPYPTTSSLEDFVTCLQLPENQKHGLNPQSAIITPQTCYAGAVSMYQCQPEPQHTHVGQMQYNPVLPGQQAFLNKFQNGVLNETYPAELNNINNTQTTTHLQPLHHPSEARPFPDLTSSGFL
Sequence of Peroxisome proliferator-activated receptor delta (Homo sapiens) (Q03181 whole entry, looked up): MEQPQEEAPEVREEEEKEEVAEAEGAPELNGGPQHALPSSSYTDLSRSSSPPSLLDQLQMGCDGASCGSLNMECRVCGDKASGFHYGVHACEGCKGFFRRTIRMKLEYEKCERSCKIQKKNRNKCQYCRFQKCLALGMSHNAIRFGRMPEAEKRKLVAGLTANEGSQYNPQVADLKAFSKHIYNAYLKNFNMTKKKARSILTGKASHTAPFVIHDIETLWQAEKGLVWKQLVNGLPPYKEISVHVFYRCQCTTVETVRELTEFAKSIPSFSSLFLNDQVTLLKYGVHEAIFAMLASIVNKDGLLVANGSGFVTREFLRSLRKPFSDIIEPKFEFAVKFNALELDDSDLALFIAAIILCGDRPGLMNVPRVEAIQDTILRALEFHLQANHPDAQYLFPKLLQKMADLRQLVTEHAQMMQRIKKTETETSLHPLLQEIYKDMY
Sequence of Vitamin D3 receptor (Homo sapiens) (P11473 whole entry, looked up): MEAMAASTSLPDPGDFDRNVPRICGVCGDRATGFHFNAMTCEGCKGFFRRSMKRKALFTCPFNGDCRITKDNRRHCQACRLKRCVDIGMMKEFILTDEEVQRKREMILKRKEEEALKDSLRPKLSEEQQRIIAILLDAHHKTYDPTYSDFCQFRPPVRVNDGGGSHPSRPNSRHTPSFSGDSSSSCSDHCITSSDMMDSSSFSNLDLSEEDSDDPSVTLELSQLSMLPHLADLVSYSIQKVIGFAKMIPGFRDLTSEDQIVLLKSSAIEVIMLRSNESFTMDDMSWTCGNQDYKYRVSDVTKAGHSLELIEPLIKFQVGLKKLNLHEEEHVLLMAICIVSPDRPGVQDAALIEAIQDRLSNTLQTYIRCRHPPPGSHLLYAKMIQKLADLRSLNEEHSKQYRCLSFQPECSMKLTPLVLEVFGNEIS

C=CC(C)(CCC=C(C)C)OC(=O)CC(C)C (stereo not given)
not listed: [15] | [16] | [17] | [18] | [19] | [20]
inactive: all other assays above

O=c1[nH]ncc2ccccc12
not listed: [9] | [14] | [19] | [20]
inactive: all other assays above

Cc1cc2c(OCC(CNC(C)(C)C)OC(=O)c3ccccc3)cccc2[nH]1 (stereo not given)
not listed: [11] | [16] | [19] | [20]
inactive: all other assays above

Brc1cc2ccccc2c2ccccc12
not listed: [11] | [14] | [16] | [18] | [19] | [20]
inactive: all other assays above

FC(F)(F)c1ccccc1Cl
not listed: [16]
inactive: all other assays above

CCCCCCC(C)(C)C(=O)O
not listed: [6] | [13] | [18]
inactive: all other assays above

CN1C(C(=O)Nc2ccccn2)=C(O)c2sccc2S1(=O)=O
not listed: [9] | [14] | [18] | [19] | [20]
inactive: all other assays above

CC(C)=CCC/C(C)=C/CC/C(C)=C/CCC(=O)OC/C=C(\C)CCC=C(C)C
not listed: [8] | [14] | [17] | [18] | [19] | [20]
inactive: all other assays above
